According to PubChem BioAssay (EPA / NIEHS):
Where “and” joins values, the source holds several entries; their conditions need not be identical. Identical values can stand only once. Inconclusive results are not listed. A structure can be active in one record and inactive in another. Calls of active or inactive are those of the source. Rule for the calls, unless noted: active = hit-call score of the fitted dose curve at least 0.9, where 1 is the maximum; inactive = score below 0.9.

How the values were obtained:
[1] = target: human RAR-related Orphan Receptor gamma (RORg), RORC (gene 6097) (UniProt P51449); assay: ATG_RORg_TRANS: Attagene TRANS-FACTORIAL HepG2 Assay for human RAR-related Orphan Receptor gamma (RORg) (AID 2283011; active = hit-call score of the fitted dose curve at least 0.9, where 1 is the maximum;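 for AC50: potency for induction of reporter transcripts above DMSO so activators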)
Sequence of human RAR-related Orphan Receptor gamma (RORg), RORC (gene 6097) (P51449 whole entry, looked up, the tested form may be a part): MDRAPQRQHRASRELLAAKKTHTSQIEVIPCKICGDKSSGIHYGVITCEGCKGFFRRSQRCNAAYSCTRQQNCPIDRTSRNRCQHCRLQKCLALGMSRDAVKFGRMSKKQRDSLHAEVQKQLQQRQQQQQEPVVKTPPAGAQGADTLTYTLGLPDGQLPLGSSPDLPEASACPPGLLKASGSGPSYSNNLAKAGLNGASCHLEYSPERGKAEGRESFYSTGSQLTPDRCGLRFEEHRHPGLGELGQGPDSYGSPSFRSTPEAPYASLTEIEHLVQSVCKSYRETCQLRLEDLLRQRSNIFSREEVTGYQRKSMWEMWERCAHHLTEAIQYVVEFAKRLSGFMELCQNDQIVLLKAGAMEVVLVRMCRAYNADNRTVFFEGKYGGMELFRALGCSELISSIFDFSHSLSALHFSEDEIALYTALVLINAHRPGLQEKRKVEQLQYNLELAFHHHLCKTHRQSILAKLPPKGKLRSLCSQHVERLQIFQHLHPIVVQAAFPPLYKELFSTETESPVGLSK
How it was run: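 Activity is scored as increase in GAL4-UAS reporter mRNA over DMSO, detected by fluorescent RT-PCR and capillary electrophoresis in HepG2 cells transiently expressing a RORg-Gal4 chimera, 24 h after dosing.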

[2] = target: Retinoic acid receptor RXR-alpha (Homo sapiens) (UniProt P19793); assay: ATG_RXRa_TRANS: Attagene TRANS-FACTORIAL HepG2 Assay for human Retinoid X Receptor alpha (RXRa) (AID 2283012; active = hit-call score of the fitted dose curve at least 0.9, where 1 is the maximum)
Sequence of Retinoic acid receptor RXR-alpha (Homo sapiens) (P19793 whole entry, looked up, the tested form may be a part): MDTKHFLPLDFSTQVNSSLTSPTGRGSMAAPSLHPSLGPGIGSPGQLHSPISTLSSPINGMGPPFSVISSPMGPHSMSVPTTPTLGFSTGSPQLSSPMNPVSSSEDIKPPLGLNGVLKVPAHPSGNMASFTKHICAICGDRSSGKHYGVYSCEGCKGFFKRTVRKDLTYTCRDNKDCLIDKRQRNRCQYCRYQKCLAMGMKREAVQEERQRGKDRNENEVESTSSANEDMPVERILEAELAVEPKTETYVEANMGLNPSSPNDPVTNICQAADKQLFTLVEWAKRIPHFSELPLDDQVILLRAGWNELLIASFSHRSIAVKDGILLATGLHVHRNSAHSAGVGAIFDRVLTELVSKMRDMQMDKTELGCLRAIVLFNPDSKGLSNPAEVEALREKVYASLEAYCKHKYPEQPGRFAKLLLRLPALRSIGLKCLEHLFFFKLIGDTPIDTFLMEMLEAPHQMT
How it was run: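 Measures exogenous chimeric NR-GAL4 activity in transfected HepG2 liver cells after 24 h of dosing. Induced reporter mRNA was detected by RT-PCR with capillary electrophoresis, and gain of signal was analysed against DMSO.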

[3] = target: human Retinoid X Receptor beta (RXRb), RXRB (gene 6257) (UniProt P28702); assay: ATG_RXRb_TRANS: Attagene TRANS-FACTORIAL HepG2 Assay for human Retinoid X Receptor beta (RXRb) (AID 2283013; active = hit-call score of the fitted dose curve at least 0.9, where 1 is the maximum)
Sequence of human Retinoid X Receptor beta (RXRb), RXRB (gene 6257) (P28702 whole entry, looked up, the tested form may be a part): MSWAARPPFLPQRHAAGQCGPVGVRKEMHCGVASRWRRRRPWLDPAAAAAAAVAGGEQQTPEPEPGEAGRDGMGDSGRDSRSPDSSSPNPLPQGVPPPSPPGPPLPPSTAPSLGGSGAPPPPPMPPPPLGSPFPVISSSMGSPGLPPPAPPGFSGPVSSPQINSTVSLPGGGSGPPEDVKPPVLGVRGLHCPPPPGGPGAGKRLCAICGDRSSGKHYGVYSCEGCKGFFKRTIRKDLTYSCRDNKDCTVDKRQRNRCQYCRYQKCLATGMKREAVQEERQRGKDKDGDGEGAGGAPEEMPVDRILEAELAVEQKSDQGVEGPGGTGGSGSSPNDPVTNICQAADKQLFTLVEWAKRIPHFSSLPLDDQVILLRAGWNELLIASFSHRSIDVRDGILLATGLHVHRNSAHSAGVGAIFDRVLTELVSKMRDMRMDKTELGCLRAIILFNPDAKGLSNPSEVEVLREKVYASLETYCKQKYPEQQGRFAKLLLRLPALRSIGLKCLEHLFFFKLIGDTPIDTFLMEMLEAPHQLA
How it was run: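 Chimeric receptor-Gal4 activity was assessed in transiently transfected human HepG2 cells after 24 h exposure. Transcripts from GAL4-UAS reporters were quantified by fluorescent RT-PCR and capillary electrophoresis, with DMSO as negative control and baseline.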

[4] = read-out: E-selectin (Homo sapiens) (UniProt P16581); assay: BSK_3C_Eselectin: BioMAP Diversity Plus: 3C Assay for Eselectin Biomarker Activity (AID 2283015); conditions: primary human endothelial cells (HUVEC); actives raise or lower the signal
How it was run: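 Human vascular endothelium from umbilical vein is exposed to test chemicals for 24 h. E-selectin levels are read by ELISA and compared with DMSO controls.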

[5] = read-out: Interleukin-1 alpha (IL1a), IL1A (gene 3552); assay: BSK_BE3C_IL1a: BioMAP Diversity Plus: BE3C Assay for Interleukin-1 alpha (IL1a) Biomarker Activity (AID 2283016); conditions: primary human bronchial epithelial cells; actives raise or lower the signal
How it was run: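 Signal from IL-1a ELISA, taken 24 h after chemical dosing of human bronchial epithelial cells, is compared with DMSO as baseline using bidirectional curve fitting.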

[6] = read-out: Monocyte Chemoattractant Protein-1 (MCP1), CCL2 (gene 6347); assay: BSK_3C_MCP1: BioMAP Diversity Plus: 3C Assay for Monocyte Chemoattractant Protein-1 (MCP1) Biomarker Activity (AID 2283017); conditions: primary human endothelial cells (HUVEC); actives raise or lower the signal
How it was run: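 Endothelial cells from human umbilical vein are dosed with chemical, cultured 24 h, then assayed for MCP-1 by ELISA; both increases and decreases are modelled against DMSO controls.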

[7] = read-out: Monocyte Chemoattractant Protein-1 (MCP1), CCL2 (gene 6347); assay: BSK_4H_MCP1: BioMAP Diversity Plus: 4H Assay for Monocyte Chemoattractant Protein-1 (MCP1) Biomarker Activity (AID 2283018); conditions: primary human endothelial cells (HUVEC); actives raise or lower the signal
How it was run: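 Endothelial cells from umbilical vein were treated with test chemical, then after 24 h MCP-1 levels were quantified by ELISA; endpoint values came from bidirectional fitting with DMSO as baseline of activity.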

[8] = read-out: Human Leukocyte Antigen - DR isotype (HLADR), HLA-DRA (gene 3122); assay: BSK_3C_HLADR: BioMAP Diversity Plus: 3C Assay for Human Leukocyte Antigen - DR isotype (HLADR) Biomarker Activity (AID 2283019); conditions: primary human endothelial cells (HUVEC); actives raise or lower the signal
How it was run: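 Endothelial cells from human umbilical vein are treated with test chemical; after 24 h, HLA-DR levels are measured by ELISA. Data are fitted in both directions using DMSO as the baseline.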

[9] = target: human Thyroid Receptor alpha (THRa1), THRA (gene 7067) (UniProt P10827); assay: ATG_THRa1_TRANS: Attagene TRANS-FACTORIAL HepG2 Assay for human Thyroid Receptor alpha (THRa1) (AID 2283014; active = hit-call score of the fitted dose curve at least 0.9, where 1 is the maximum)
Sequence of human Thyroid Receptor alpha (THRa1), THRA (gene 7067) (P10827 whole entry, looked up, the tested form may be a part): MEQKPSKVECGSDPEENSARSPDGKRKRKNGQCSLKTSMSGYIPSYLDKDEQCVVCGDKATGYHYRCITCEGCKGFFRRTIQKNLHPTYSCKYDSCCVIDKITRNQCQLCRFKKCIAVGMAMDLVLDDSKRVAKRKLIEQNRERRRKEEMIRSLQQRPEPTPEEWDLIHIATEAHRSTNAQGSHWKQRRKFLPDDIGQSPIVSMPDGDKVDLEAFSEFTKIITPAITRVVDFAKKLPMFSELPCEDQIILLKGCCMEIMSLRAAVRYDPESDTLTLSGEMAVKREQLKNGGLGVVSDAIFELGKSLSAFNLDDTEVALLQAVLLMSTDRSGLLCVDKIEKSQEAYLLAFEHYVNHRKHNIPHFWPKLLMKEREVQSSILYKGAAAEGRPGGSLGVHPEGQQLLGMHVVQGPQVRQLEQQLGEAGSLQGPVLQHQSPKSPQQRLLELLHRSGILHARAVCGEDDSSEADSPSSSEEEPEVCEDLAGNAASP
How it was run: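 First, HepG2 cells receive multiple GAL4-UAS reporter units and the chimeric receptor. They are then dosed for 24 h, after which RNA is reverse-transcribed, amplified, labelled, HpaI-cut and sized by capillary electrophoresis; gain relative to DMSO is scored.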

[10] = read-out: Interleukin-8 (IL8), CXCL8 (gene 3576); assay: BSK_3C_IL8: BioMAP Diversity Plus: 3C Assay for Interleukin-8 (IL8) Biomarker Activity (AID 2283020); conditions: primary human endothelial cells (HUVEC); actives raise or lower the signal
How it was run: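 Endothelial primary cells of human umbilical vein origin are dosed with chemical; after 24 h the IL-8 biomarker is measured by ELISA, and concentration–response is fitted in both directions versus DMSO.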

Measured: AC50

Sequence of E-selectin (Homo sapiens) (P16581 whole entry, looked up): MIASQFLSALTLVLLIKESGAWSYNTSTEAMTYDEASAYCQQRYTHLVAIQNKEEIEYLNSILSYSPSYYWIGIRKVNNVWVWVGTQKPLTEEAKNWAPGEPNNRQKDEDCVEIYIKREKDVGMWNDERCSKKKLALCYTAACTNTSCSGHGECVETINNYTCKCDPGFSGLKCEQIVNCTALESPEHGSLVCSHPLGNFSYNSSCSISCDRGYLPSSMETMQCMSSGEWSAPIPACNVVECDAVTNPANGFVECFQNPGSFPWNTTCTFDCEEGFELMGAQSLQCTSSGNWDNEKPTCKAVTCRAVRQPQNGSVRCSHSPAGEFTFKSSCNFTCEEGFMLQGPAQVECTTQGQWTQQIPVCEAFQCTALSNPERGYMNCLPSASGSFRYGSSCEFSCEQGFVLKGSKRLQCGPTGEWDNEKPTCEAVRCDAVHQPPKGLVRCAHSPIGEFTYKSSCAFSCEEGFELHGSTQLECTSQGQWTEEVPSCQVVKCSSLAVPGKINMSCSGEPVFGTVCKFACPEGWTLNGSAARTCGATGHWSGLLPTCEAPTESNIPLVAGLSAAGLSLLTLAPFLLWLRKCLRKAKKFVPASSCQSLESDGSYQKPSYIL

O=Cc1ccco1
not listed: [9] | [10]
inactive: all other assays above

OCCCBr
not listed: [2] | [10]
inactive: all other assays above

COC(=O)c1ccccc1N
not listed: [2] | [4]
inactive: all other assays above

[As]#[In]
not listed: [4]
inactive: all other assays above

CN(C)c1ccc(C(=O)c2ccc(N(C)C)cc2)cc1
inactive: [1] | [3] | [4] | [5] | [7]
active: [6] 2.3 µM | [8] 20 µM

O=C1CCCO1
not listed: [3]
inactive: all other assays above

Nc1ccc([N+](=O)[O-])cc1
not listed: [4]
inactive: all other assays above

CS(=O)(=O)NC(=O)c1cc(Oc2ccc(C(F)(F)F)cc2Cl)ccc1[N+](=O)[O-]
not listed: [9] | [10]
inactive: all other assays above

Nc1ccc(N=Nc2ccccc2)cc1
inactive: [1] | [2] | [5] | [6] | [7] | [8]

[Cl-].[Cl-].[Hg+2]
active: [5] 31 µM | [7] 30.7 µM | [8] 30 µM
not listed: [4] | [10]
inactive: all other assays above

Oc1ccc2ccc3cccc4ccc1c2c34
active: [3] 43.3 µM | [5] 32.4 µM | [6] 29.7 µM | [7] 14.2 µM | [8] 26.6 µM
inactive: [1] | [2]

ClC1=C(Cl)[C@]2(Cl)[C@H]3[C@H]([C@@H]4C=C[C@H]3C4)[C@@]1(Cl)C2(Cl)Cl
inactive: [1] | [2] | [9] | [5]
active: [3] 10.4 µM | [6] 32.2 µM | [7] 24.2 µM | [8] 24.9 µM | [10] 28.8 µM

c1ccc(NNc2ccccc2)cc1
active: [3] 100 µM
not listed: [4]
inactive: all other assays above

OCCOCCO
not listed: [9]
inactive: all other assays above

Cc1ccc(N)cc1
not listed: [2] | [4] | [10]
inactive: all other assays above

CC(C)(OOC(C)(C)c1ccccc1)c1ccccc1
inactive: [1] | [2] | [5]
active: [3] 12.4 µM | [4] 26.1 µM | [6] 15.8 µM | [7] 26.5 µM | [8] 24.6 µM

CCCSC(=O)N(CCC)CCC
active: [1] 132 µM | [3] 34.1 µM
not listed: [2] | [10]
inactive: all other assays above

OCCCl
not listed: [2]
inactive: all other assays above

CCNS(=O)(=O)C(F)(F)C(F)(F)C(F)(F)C(F)(F)C(F)(F)C(F)(F)C(F)(F)C(F)(F)F
active: [5] 44.5 µM and 21.9 µM | [6] 51.4 µM | [7] 30 µM | [8] 14.6 µM and 6.07 µM
inactive: [1] | [2] | [3] | [9] | [5] | [6] | [7] | [8]
